SMILES strings stand for the structures. In all, about 350,000 compounds went through this assay and about 5,500 (1.6%) were called active.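 How the source made its calls: active means significant combined selectivity score with lowered wild-type GFP, culture density cut under 30%, mutant RFP and density less affected; inactive means any of these conditions unmet.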 This excerpt belongs to a sample that is enriched for actives.

The experiment is described as follows: GFP drop in mixed WT/humanized-ribosome E. coli culture – GFP/RFP fluorescence, OD600, single point, bacterial rRNA inhibitor project, primary screen (AID 720706). The note with it: E. coli WT GFP vs humanized-ribosome RFP mutants, 24 h; GFP signal change (wild-type ribosome): stronger effect = lower value, DMSO median 0, no signal -100; OD600 change: measured here: OD600 growth, DMSO median 0, no signal -100; RFP signal change: measured here: RFP humanized mutant strains, DMSO median 0, no signal -100, concentration not given here.
Take `C(=N\Nc1ccc2ccccc2n1)/c1ccc2c(c1)OCO2`: the GFP signal change (wild-type ribosome) is -21.9% (active), the OD600 change was 16.6% and the RFP signal change was -0.634%.
On the same counts, the results for `C[C@@H]1CN([C@H](C)CO)C(=O)c2cccc(NC(=O)C3CC3)c2O[C@@H]1CN(C)C(=O)Nc1ccccc1` are 4.57% (inactive), 10.7% and -0.0555%.
For `O=C(Nc1cccc([N+](=O)[O-])c1)N1CCc2ccccc2C1`, the GFP signal change (wild-type ribosome) was -21.9% (active), the OD600 change is -13.6% and the RFP signal change came to -7.36%.
Turning to `COc1ccc2c3c(n(C)c2c1)[C@H](CO)N(Cc1cccnc1)CC31CCN(Cc2cccnc2)CC1`, the GFP signal change (wild-type ribosome) is -3.41% (inactive), the OD600 change was found to be 7.26% and the RFP signal change is 0.685%.
On the same counts, the results for `COCC#Cc1cnc2c(c1)C(=O)N([C@H](C)CO)C[C@@H](C)[C@@H](CN(C)Cc1ccccc1F)O2` are 4.01% (inactive), 9.71% and -0.92%.
On the same counts, the results for `CC1CC2=C(CC1/C=N/NC(N)=S)C(C)(C)CCC2` (centres undefined) are -18.2% (active), 0.8% and -0.09%.
On the same counts, the results for `Cc1ccc(S(=O)(=O)N2CCN(c3ccccc3)CC2)cc1C` are -16.3% (inactive), -15.2% and -8.46%.
Regarding `C[C@H]1CCCCO[C@H](CN(C)CC2CCCCC2)[C@@H](C)CN([C@@H](C)CO)C(=O)c2cc(NS(=O)(=O)c3ccc(Cl)cc3)ccc2O1`, the GFP signal change (wild-type ribosome) is -56.3% (inactive), the OD600 change is -77.3% and the RFP signal change is -17.5%.
For `Cc1cccc(C)c1NC(=O)CNC(=O)Cc1ccc(Br)cc1`, the GFP signal change (wild-type ribosome) is 8.56% (inactive), the OD600 change amounted to 16.5% and the RFP signal change is -1.39%.
On the same counts, the results for `CC(=O)Nc1cccc2c1O[C@@H](CN(C)C(C)=O)[C@@H](C)CN(C)C2=O` are -0.3% (inactive), 2.46% and -0.39%.
On the same counts, the results for `CN(C(=O)CN1C(=O)/C(=C/c2ccc(Cl)cc2)SC1=S)C1CCS(=O)(=O)C1` (centres undefined) are 15.8% (inactive), 11% and 0.337%.
On the same counts, the results for `COc1ccc(C#Cc2ccc([C@@H]3[C@H](CO)N4C(=O)CN(C(C)=O)C[C@@H]34)cc2)cc1` are -2.96% (inactive), -13.2% and -2.12%.
Take `C[C@H](CO)N1C[C@H](C)[C@H](CN(C)Cc2ccc(C(=O)Nc3ccccc3N)cc2)Oc2ccc(NC(=O)Nc3ccccc3)cc2CC1=O`: the GFP signal change (wild-type ribosome) was -24.5% (inactive), the OD600 change is -22.3% and the RFP signal change was 1.58%.
On the same counts, the results for `O=C(Nc1ccc(C2CC2(Cl)Cl)cc1)c1cccc([N+](=O)[O-])c1` (centres undefined) are -27.9% (active), -19.1% and -6.25%.
On the same counts, the results for `COc1ccccc1N1CCN(/N=C/c2ccc(O)cc2O)CC1` are 2.04% (inactive), 0.96% and -2.29%.
On the same counts, the results for `COc1ccc(CCNC(=O)COC(=O)/C=C/c2cccs2)cc1OC` are -13.7% (inactive), -0.226% and 6.24%.
Regarding `COc1ccc(NC(=O)CN(C)C(=O)c2cc(C3CC3)nn2-c2ccccc2)cc1`, the GFP signal change (wild-type ribosome) was -22.4% (active), the OD600 change is -10.8% and the RFP signal change was 5.24%.
With `O=S(=O)(c1ccccc1)N1CCc2ccccc21`, the GFP signal change (wild-type ribosome) was 3.46% (inactive), the OD600 change was 1.07% and the RFP signal change is 1.3%.
Consider `Cc1ccc(C)c(NC(=O)c2cc(-c3cc(C)cc(C)c3O)n[nH]2)c1`, for which the GFP signal change (wild-type ribosome) was -26.5% (active), the OD600 change was -6.64% and the RFP signal change worked out at -4.96%.
On the same counts, the results for `O=C(C[C@H]1C[C@H]2c3cc(NC(=O)C4CCOCC4)ccc3O[C@H]2[C@@H](CO)O1)NCCN1CCCCC1` are 5.5% (inactive), 7.29% and 1.6%.
On the same counts, the results for `O=C(NC(=S)Nc1ccc(Cl)cc1Cl)C1CC1` are -7.95% (inactive), -11.5% and 2.17%.
On the same counts, the results for `Cc1cc(C)n2nc(SCC(=O)NC(=O)NCc3ccco3)nc2n1` are 24.5% (inactive), 11.7% and -0.644%.
On to `Cc1cccc(CS(=O)(=O)c2ncc(Cl)c(C(=O)Nc3ccc(F)cc3)n2)c1`, for which the GFP signal change (wild-type ribosome) was 6.16% (inactive), the OD600 change was determined as 2.7% and the RFP signal change was -4.49%.
On the same counts, the results for `CN1[C@@H]2c3ccc(-c4ccc(F)cc4)c(=O)n3C[C@H]1[C@H](CO)[C@H]2C(=O)NC1CCC1` are 0.894% (inactive), -1.58% and -1.53%.
On the same counts, the results for `CN1C(=O)c2cc(NC(=O)NC3CCCC3)ccc2OC[C@@H]2O[C@@H](CC(=O)O)CC[C@H]21` are 3.92% (inactive), 5.14% and -1.81%.
On the same counts, the results for `COc1ccc2c3c([nH]c2c1)[C@@H](CO)N(Cc1ccccc1OC)CC31CCN(C)CC1` are -0.945% (inactive), 0.435% and 0.881%.
On to `CCCNC(=O)N(C)C[C@H]1Oc2ncc(-c3ccc(C(=O)N(C)C)cc3)cc2C(=O)N([C@@H](C)CO)C[C@@H]1C`, for which the GFP signal change (wild-type ribosome) is 6.11% (inactive), the OD600 change was determined as 12.2% and the RFP signal change is -1.77%.
On the same counts, the results for `O=C(C[C@H]1C=C[C@H](NC(=O)C2CCC2)[C@H](CO)O1)NCCCN1CCOCC1` are 1.78% (inactive), 4.36% and -0.385%.
In the case of `COc1ccc(SSc2ccc(OC)cc2C(=O)O)c(C(=O)O)c1`, the GFP signal change (wild-type ribosome) was 11.9% (inactive), the OD600 change was found to be 11.8% and the RFP signal change came to -2.19%.
On the same counts, the results for `C[C@H]1CCCCO[C@H](CN(C)S(=O)(=O)c2ccc(Cl)cc2)[C@@H](C)CN([C@@H](C)CO)C(=O)c2cc(NC(=O)Nc3ccc4c(c3)OCO4)ccc2O1` are 2.33% (inactive), 1.85% and -3.19%.
On the same counts, the results for `O=C(NCc1ccc2c(c1)OCO2)c1sccc1Br` are -28% (active), -4.74% and 4.92%.
On the same counts, the results for `COc1ccc2c3c(n(C)c2c1)[C@@H](CO)N(S(C)(=O)=O)CC31CCN(C(=O)C2CCC2)CC1` are -4.54% (inactive), -7.74% and -2.66%.
Turning to `O=C(Nc1ccccc1N1CCN(C(=O)c2ccccc2)CC1)c1ccco1`, the GFP signal change (wild-type ribosome) was -8.24% (inactive), the OD600 change was determined as -9.77% and the RFP signal change was -0.948%.

Values taken from PubChem BioAssay AID720706 (Broad Institute, 2013).
